Source: PubChem BioAssay (NCI)
The panel holds about 79,000 compounds, 15% with a hit somewhere; the sample as a whole holds those more often. Active and inactive are the calls of the source. No stated cut-off is given here; in the data, active means growth inhibition above about 70%; inactive means the rest.

What was measured:
[1] = NCI Yeast Anticancer Drug Screen. Data for the wt1 strain (AID 149);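 further: 0% = growth of vehicle-treated wt1 cultures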; details: S. cerevisiae wt1 strain (SPY 50644) growth inhibition, hits give high values
Outline: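 Using yeast strain wt1, compound-induced growth inhibition was determined against vehicle-treated cultures.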

[2] = NCI Yeast Anticancer Drug Screen. Data for the rad50EPP+ strain (AID 151);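 further: 0% = growth of vehicle-treated control cultures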; details: S. cerevisiae rad50 mutant strain, hits give high values
Outline: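 Exposing the rad50EPP+ strain to each compound, growth was compared with vehicle-only cultures to give inhibition.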

[3] = NCI Yeast Anticancer Drug Screen. Data for the mgt1 strain (AID 153); details: S. cerevisiae mgt1 mutant growth inhibition, hits give high values
Outline: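 Genetically defined yeast (mgt1) treated with compound; inhibition of growth expressed against vehicle-treated controls.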

[4] = NCI Yeast Anticancer Drug Screen. Data for the rad50 strain (AID 155);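 further: 0% = growth of vehicle-only cultures of the same strain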; details: S. cerevisiae rad50 strain growth inhibition, hits give high values
Outline: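 Relative growth inhibition (compound vs vehicle) was measured in yeast with a defined repair-gene alteration.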

[5] = NCI Yeast Anticancer Drug Screen. Data for the mec2-1 strain (AID 157); details: S. cerevisiae mec2-1 strain, hits give high values
Outline: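 Readout is yeast growth inhibition, normalised to vehicle-treated controls, in the mec2-1 strain exposed to compound.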

[6] = NCI Yeast Anticancer Drug Screen. Data for the rad14 strain (AID 159);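 further: 0% = growth of vehicle-treated control cultures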; details: S. cerevisiae rad14 strain growth inhibition, hits give high values
Outline: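 Screen for anticancer potential: a yeast strain altered in DNA damage repair is grown with compound, and reduced growth is quantified against vehicle controls.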

[7] = NCI Yeast Anticancer Drug Screen. Data for the sgs1 mgt1 strain (AID 161);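 further: 0% = growth of cultures given vehicle only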; details: S. cerevisiae sgs1 mgt1 strain, hits give high values
Outline: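 Compounds are added to genetically altered yeast, and growth is compared with cultures given vehicle alone to give percent inhibition.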

[8] = NCI Yeast Anticancer Drug Screen. Data for the CLN2oe strain (AID 163);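 further: 0% = growth of vehicle-only control cultures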; details: S. cerevisiae CLN2oe strain, hits give high values
Outline: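 Values reflect how much compound exposure reduced yeast growth, referenced to vehicle-exposed cells. Assay organism is a strain with a defined genetic change affecting cell-cycle control.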

[9] = NCI Yeast Anticancer Drug Screen. Data for the cln2 rad14 strain (AID 165);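 further: 0% = growth equal to vehicle treated cultures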; details: S. cerevisiae cln2 rad14 strain, hits give high values
Outline: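 Relative to vehicle controls, growth inhibition of compound-treated cln2 rad14 yeast was recorded.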

[10] = NCI Yeast Anticancer Drug Screen. Data for the bub3 strain (AID 167); details: S. cerevisiae bub3 mutant strain, hits give high values
Outline: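 Screening used yeast with an engineered genetic alteration affecting cell cycle control. Compound-exposed cultures were compared with vehicle cultures, and reduced growth was taken as inhibition.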

[11] = NCI Yeast Anticancer Drug Screen. Data for the wt2 strain (AID 169);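 further: 0% = growth of vehicle-treated yeast cultures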; details: S. cerevisiae wt2 strain growth inhibition, hits give high values
Outline: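 Values express reduction in yeast growth under compound treatment, referenced to vehicle-treated cells.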

[12] = NCI Yeast Anticancer Drug Screen. Data for the mlh1 strain (AID 171);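 further: 0% = growth of vehicle-treated control cultures of the same strain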; details: S. cerevisiae mlh1 strain growth inhibition, hits give high values
Outline: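 Steps: expose the defined-mutant yeast strain to compound; expose a parallel culture to vehicle; measure growth; express compound effect as inhibition relative to the vehicle culture.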

[13] = NCI Yeast Anticancer Drug Screen. Data for the sgs1 strain (AID 173);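 further: 0% = growth of vehicle-only control cultures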; details: S. cerevisiae sgs1 mutant, hits give high values
Outline: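 Treat defined-mutant yeast with compound; measure growth; calculate inhibition relative to vehicle-treated cells.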

[14] = NCI Yeast Anticancer Drug Screen. Data for the mlh1 rad18 strain (AID 175); details: S. cerevisiae mlh1 rad18 strain growth inhibition, hits give high values
Outline: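 Test agents were incubated with a yeast strain of defined genotype (DNA damage repair defect). Inhibition of growth was derived by comparison with vehicle-exposed cultures.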

[15] = NCI Yeast Anticancer Drug Screen. Data for the rad18 strain (AID 177); details: S. cerevisiae rad18 mutant growth inhibition, hits give high values
Outline: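 A genetically defined yeast mutant impaired in DNA damage repair was treated with test compounds, then its growth was measured against cultures receiving vehicle alone.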

[16] = at 5.0 µM (retest, dose inferred, filed as 0.5)
[17] = at 50.0 µM (retest, dose inferred, filed as 5.0)

Measured: growth inhibition

Cc1ccc2oc(-c3cccc(N)c3)nc2c1
inactive: [1]; at 1.2 µM 0% | [1]; at 3.7 µM -4% | [1]; at 11.0 µM 2% | [1]; at 33.0 µM 0% | [1]; at 100.0 µM 5% | [2]; at 1.2 µM 1% | [2]; at 3.7 µM 2% | [2]; at 11.0 µM 10% | [2]; at 33.0 µM 23% | [2]; at 100.0 µM 36% | [3]; at 1.2 µM -6% | [3]; at 3.7 µM -13% | [3]; at 11.0 µM -4% | [3]; at 33.0 µM 6% | [3]; at 100.0 µM 24% | [4]; at 1.2 µM -3% | [4]; at 3.7 µM 4% | [4]; [16] -7% | [4]; at 11.0 µM 1% | [4]; at 33.0 µM 12% | [4]; [17] 10% | [4]; at 50.0 µM 17.4% | [4]; at 100.0 µM 29% | [5]; at 1.2 µM -2% | [5]; at 3.7 µM -3% | [5]; [16] -10% | [5]; at 11.0 µM 3% | [5]; at 33.0 µM 3% | [5]; [17] 13% | [5]; at 50.0 µM 3.95% | [5]; at 100.0 µM 8% | [6]; at 1.2 µM 1% | [6]; at 3.7 µM 3% | [6]; at 11.0 µM 9% | [6]; at 33.0 µM 18% | [6]; at 100.0 µM 27% | [7]; [16] 10% | [7]; [17] 48% | [7]; at 50.0 µM -18.8% | [8]; at 1.2 µM -5% | [8]; at 3.7 µM -6% | [8]; at 11.0 µM -4% | [8]; at 33.0 µM 6% | [8]; at 100.0 µM 15% | [9]; [16] -42% | [9]; [17] -2% | [9]; at 50.0 µM 27.5% | [10]; at 1.2 µM -6% | [10]; at 3.7 µM -3% | [10]; [16] 9% | [10]; at 11.0 µM 9% | [10]; at 33.0 µM 23% | [10]; [17] 36% | [10]; at 50.0 µM 23.4% | [10]; at 100.0 µM 35% | [11]; at 1.2 µM -3% | [11]; at 3.7 µM -2% | [11]; at 11.0 µM -2% | [11]; at 33.0 µM 1% | [11]; at 100.0 µM 11% | [12]; at 1.2 µM -4% | [12]; at 3.7 µM 6% | [12]; at 11.0 µM -2% | [12]; at 33.0 µM 2% | [12]; at 100.0 µM 21% | [13]; at 1.2 µM -1% | [13]; at 3.7 µM 0% | [13]; at 11.0 µM 2% | [13]; at 33.0 µM 5% | [13]; at 100.0 µM 10% | [14]; [16] -7% | [14]; [17] 28% | [14]; at 50.0 µM -6% | [15]; at 1.2 µM -2% | [15]; at 3.7 µM -4% | [15]; at 11.0 µM 3% | [15]; at 33.0 µM 17% | [15]; at 100.0 µM 53%

Cc1nc2ccccc2c(=O)n1NC(=O)c1ccc(CS)cc1
active: [1]; at 100.0 µM 96% | [2]; at 100.0 µM 85% | [3]; at 100.0 µM 86% | [4]; at 100.0 µM 97% | [5]; at 50.0 µM 76.2% | [5]; at 100.0 µM 97% | [6]; at 100.0 µM 95% | [8]; at 100.0 µM 95% | [10]; at 100.0 µM 96% | [11]; at 100.0 µM 92% | [12]; at 100.0 µM 95% | [13]; at 100.0 µM 95% | [14]; [17] 71% | [15]; at 100.0 µM 96%
inactive: [1]; at 1.2 µM 8% | [1]; at 3.7 µM 1% | [1]; at 11.0 µM 4% | [1]; at 33.0 µM 17% | [2]; at 1.2 µM -9% | [2]; at 3.7 µM 4% | [2]; at 11.0 µM -3% | [2]; at 33.0 µM 23% | [3]; at 1.2 µM -11% | [3]; at 3.7 µM -12% | [3]; at 11.0 µM -17% | [3]; at 33.0 µM 6% | [4]; at 1.2 µM 7% | [4]; at 3.7 µM 3% | [4]; [16] -24% | [4]; at 11.0 µM 4% | [4]; at 33.0 µM 23% | [4]; [17] 9% | [4]; at 50.0 µM 66.2% | [5]; at 1.2 µM -16% | [5]; at 3.7 µM -4% | [5]; [16] -27% | [5]; at 11.0 µM -13% | [5]; at 33.0 µM 23% | [5]; [17] 1% | [6]; at 1.2 µM -21% | [6]; at 3.7 µM -23% | [6]; at 11.0 µM -25% | [6]; at 33.0 µM 26% | [7]; [16] -14% | [7]; [17] 3% | [7]; at 50.0 µM 65.5% | [8]; at 1.2 µM 2% | [8]; at 3.7 µM -17% | [8]; at 11.0 µM -6% | [8]; at 33.0 µM 22% | [9]; [16] -29% | [9]; [17] 6% | [9]; at 50.0 µM 31.9% | [10]; at 1.2 µM 16% | [10]; at 3.7 µM -6% | [10]; [16] -13% | [10]; at 11.0 µM 16% | [10]; at 33.0 µM 45% | [10]; [17] 41% | [10]; at 50.0 µM -8.65% | [11]; at 1.2 µM 4% | [11]; at 3.7 µM 7% | [11]; at 11.0 µM 9% | [11]; at 33.0 µM 16% | [12]; at 1.2 µM 0% | [12]; at 3.7 µM 12% | [12]; at 11.0 µM 16% | [12]; at 33.0 µM 36% | [13]; at 1.2 µM 15% | [13]; at 3.7 µM 11% | [13]; at 11.0 µM 20% | [13]; at 33.0 µM 61% | [14]; [16] -51% | [14]; at 50.0 µM 65% | [15]; at 1.2 µM 9% | [15]; at 3.7 µM 12% | [15]; at 11.0 µM 2% | [15]; at 33.0 µM 40%
